In PubChem BioAssay (NCI) one finds growth data, which are given here for 8 compounds.

Among the test systems are SK-MEL-2 melanoma; EKVX NSCLC; SN12C renal; UO-31 renal; TK-10 renal; ACHN renal; CAKI-1 renal; A498 renal; CCRF-CEM leukemia; MOLT-4 leukemia; SR leukemia; RPMI-8226 leukemia; OVCAR-8 ovarian; OVCAR-5 ovarian; OVCAR-4 ovarian; SK-OV-3 ovarian; IGROV1 ovarian; OVCAR-3 ovarian; HS 578T breast; NCI/ADR-RES ovarian.
Holding throughout (test): NCI-60 one-dose screen, 48 h (100 = growth as untreated, 0 = no growth, -100 = all killed)
What all share (settings): 10 µM unless noted

The panel holds about 83,000 compounds, 20% with a hit somewhere; the sample as a whole holds those more often.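 Method: cells in 96-well plates; compound added at one concentration; 48 h incubation; percent growth measured; values under 10 scored active.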 Unmarked numbers belong to inactive results. Activity calls are given as the source filed them.

As for `COc1ccc2nc3ccccc3c(NCc3ccc(Cl)cc3)c2c1`, the growth in the experiment with SK-MEL-2 melanoma is 71.3%; in the experiment on EKVX NSCLC, 33.8%; in the experiment with SN12C renal it was 22.1%; in the experiment with UO-31 renal it was 1.86% (active); in the experiment with TK-10 renal it was 52.9%; in the experiment on ACHN renal, 17.1%. The growth was 21.4% in the experiment on CAKI-1 renal; 8.58% (active) in the experiment on A498 renal; 8.43% (active) in the experiment on CCRF-CEM leukemia; -8.25% (active) with MOLT-4 leukemia; -29.6% (active) in the experiment with SR leukemia; -44.9% (active) with RPMI-8226 leukemia. Further, the growth in the experiment with OVCAR-8 ovarian is 29.7%; in the experiment with OVCAR-5 ovarian it was 26.5%; in the experiment with OVCAR-4 ovarian, 24.5%; in the experiment with SK-OV-3 ovarian, 64%; with IGROV1 ovarian, 16.3%; in the experiment with OVCAR-3 ovarian it was 51%. Moreover, the results for the growth in the experiment with HS 578T breast and in the experiment on NCI/ADR-RES ovarian were 36% and 22.9%, respectively.
Turning to `O=c1nc(-c2ccccc2)c2cc(-c3ccc(N4CCOCC4)cc3)ccc2[nH]1`, the growth in the experiment on SK-MEL-2 melanoma was 81.6%; in the experiment with EKVX NSCLC, 89.8%; with SN12C renal, 79.4%; in the experiment on UO-31 renal, 66%; in the experiment on TK-10 renal, 68.1%; in the experiment on ACHN renal, 71.6%. Besides, the growth with CAKI-1 renal was 74.8%; in the experiment with A498 renal, 88.6%; with CCRF-CEM leukemia, 77.4%; in the experiment with MOLT-4 leukemia it was 71.2%; in the experiment on SR leukemia it was 71.2%; with RPMI-8226 leukemia, 51.3%. Further, the growth was 82% in the experiment with OVCAR-8 ovarian; 91% in the experiment on OVCAR-4 ovarian; 77.1% in the experiment on SK-OV-3 ovarian; 81.6% in the experiment with IGROV1 ovarian; 97.1% in the experiment on OVCAR-3 ovarian; 84% with HS 578T breast.
As for `CCN(CC)c1cc(C)c(Cc2c(OC)ccc3ccccc23)cc1C`, the growth in the experiment with SK-MEL-2 melanoma was 94.4%; in the experiment with EKVX NSCLC, 93.4%; with SN12C renal, 91.2%; in the experiment with UO-31 renal it was 73.1%; in the experiment with TK-10 renal it was 95.6%; in the experiment on ACHN renal, 99.4%. Moreover, the growth in the experiment on CAKI-1 renal was 93.1%; with A498 renal it was 96.6%; in the experiment on CCRF-CEM leukemia it was 102%; in the experiment with MOLT-4 leukemia it was 79.7%; in the experiment with SR leukemia, 85.5%; in the experiment on RPMI-8226 leukemia it was 102%. Also, the growth in the experiment with OVCAR-8 ovarian was 96.8%; in the experiment with OVCAR-4 ovarian it was 96.9%; in the experiment on SK-OV-3 ovarian, 83.4%; in the experiment on IGROV1 ovarian, 88.6%; in the experiment on OVCAR-3 ovarian, 106%; in the experiment with HS 578T breast, 81%. Moreover, in the experiment with NCI/ADR-RES ovarian, the growth is 103%.
As for `CCN(CC)c1ccc(/C=N/NC(=O)c2ccc(S(C)(=O)=O)cc2)c(O)c1`, the growth in the experiment on SK-MEL-2 melanoma was 19.5%; with EKVX NSCLC, 15.5%; in the experiment with SN12C renal, 31.2%; in the experiment on UO-31 renal, -1.73% (active); with TK-10 renal, 30.5%; in the experiment with ACHN renal, 17.1%. Also, the growth in the experiment with CAKI-1 renal is 20.4%; in the experiment on A498 renal, 45.3%; with CCRF-CEM leukemia it was 6.94% (active); in the experiment with MOLT-4 leukemia, 2.7% (active); in the experiment on SR leukemia, 9.02% (active); in the experiment on RPMI-8226 leukemia, 21%. Further, the growth was 16.8% with OVCAR-8 ovarian; 34.7% with OVCAR-4 ovarian; 39% in the experiment on SK-OV-3 ovarian; 21.2% with IGROV1 ovarian; 33.4% in the experiment with OVCAR-3 ovarian; 68% in the experiment on HS 578T breast.
For the compound `CCN(CC)c1ccc(/C=N/NC(=O)C[N+](C)(C)C)cc1`, the growth with SK-MEL-2 melanoma was 137%; in the experiment with EKVX NSCLC, 94.2%; with SN12C renal it was 105%; in the experiment with UO-31 renal, 108%; in the experiment on TK-10 renal, 95.2%; with ACHN renal it was 105%. The growth was 101% in the experiment with CAKI-1 renal; 92.3% with A498 renal; 90.9% in the experiment with CCRF-CEM leukemia; 22.1% in the experiment with MOLT-4 leukemia; 16.6% in the experiment on SR leukemia; 92% in the experiment on RPMI-8226 leukemia. The growth is 111% with OVCAR-8 ovarian; 99.1% with OVCAR-5 ovarian; 102% in the experiment on SK-OV-3 ovarian; 110% with OVCAR-3 ovarian; 110% in the experiment on HS 578T breast; 103% in the experiment with NCI/ADR-RES ovarian.
In the case of `CCN(CC)CCNC(=O)n1cc(-c2ccncc2)c(-c2cc(Cl)cc(OC)c2)n1`, the growth with SK-MEL-2 melanoma was 92.3%; in the experiment on EKVX NSCLC, 43.4%; in the experiment with SN12C renal, 70.2%; in the experiment with UO-31 renal it was 43.8%; with TK-10 renal it was 30.1%; in the experiment on ACHN renal, 57.1%. Also, the growth in the experiment with CAKI-1 renal was 68.1%; with A498 renal, 63.7%; with CCRF-CEM leukemia it was 83.3%; with MOLT-4 leukemia it was 82.1%; in the experiment with SR leukemia it was 51%; in the experiment on OVCAR-8 ovarian it was 27.7%. Besides, the growth with OVCAR-5 ovarian is 88.4%; in the experiment on OVCAR-4 ovarian it was 70.4%; in the experiment with SK-OV-3 ovarian, 47.8%; with IGROV1 ovarian, 86%; in the experiment on OVCAR-3 ovarian, 94.3%; in the experiment on HS 578T breast, 88%.
Turning to `CCN1C(=O)N(CC)C2C1NN=c1s/c(=C\c3ccc(Br)cc3)c(=O)n12` (centres undefined), the growth in the experiment on SK-MEL-2 melanoma is 24.8%; in the experiment on EKVX NSCLC it was 38.2%; in the experiment on SN12C renal, 33.9%; with UO-31 renal it was 35.4%; with TK-10 renal, 52.7%; in the experiment on ACHN renal it was 29.2%. Moreover, the growth in the experiment on CAKI-1 renal is 23.8%; in the experiment on A498 renal, 12.6%; in the experiment with CCRF-CEM leukemia it was 11.4%; with MOLT-4 leukemia, 12.6%; in the experiment on SR leukemia it was 14%; in the experiment on OVCAR-8 ovarian, 2.86% (active). Further, the growth is 35.1% with OVCAR-5 ovarian; 65.7% with OVCAR-4 ovarian; 16.1% in the experiment with SK-OV-3 ovarian; 13.3% with IGROV1 ovarian; 3.78% (active) in the experiment with OVCAR-3 ovarian; 54% with HS 578T breast. Further, the growth with NCI/ADR-RES ovarian was 5.64% (active).
On to `O=C(CC(=O)C(F)(F)C(F)(F)C(F)(F)F)c1cc2ccccc2o1`, for which the growth with SK-MEL-2 melanoma was 106%; in the experiment with EKVX NSCLC, 100%; in the experiment with SN12C renal, 103%; in the experiment with UO-31 renal, 87.5%; in the experiment with TK-10 renal, 108%; in the experiment on ACHN renal it was 110%. Further, the growth in the experiment with CAKI-1 renal is 94.8%; with A498 renal, 125%; in the experiment on CCRF-CEM leukemia it was 102%; in the experiment on MOLT-4 leukemia, 102%; in the experiment on SR leukemia, 101%; in the experiment with RPMI-8226 leukemia, 109%. Besides, the growth was 102% in the experiment with OVCAR-8 ovarian; 98.6% in the experiment with OVCAR-4 ovarian; 105% with SK-OV-3 ovarian; 110% with IGROV1 ovarian; 106% in the experiment on OVCAR-3 ovarian; 103% in the experiment on HS 578T breast. The growth in the experiment on NCI/ADR-RES ovarian was 102%.
